Assay results from PubChem BioAssay.
For some assays here: Results with a measured potency or affinity are listed apart. The source made the active and inactive calls.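 Rule for the calls, unless noted: active = calcium signal ratio cut to more than 3 SD under the fully stimulated control mean yet still positive, in both repeats and the primary screen; inactive = the rest.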

Tests used:
[1] = system: TRPC4 beta (transient receptor potential cation channel C4), mouse; experiment: activators of mouse TRPC4 channel, confirmation, cell-based, Fluo4 calcium, HEK293 TRPC4beta/mu-opioid, duplicates, 10 µM (AID 2426;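 active = fluorescence ratio normalized to control raised more than 50% in primary screen plus both repeat runs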); settings: Fluo4 calcium fluorescence, at 10 µM; hits give high values
[2] = system: transient receptor potential cation channel C4 beta (TRPC4), mouse; experiment: activators of mouse TRPC4 channel, confirmation, cell-based, second round, Fluo4, HEK293 TRPC4beta/mu-opioid, 1 µM (AID 2461;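 active = primary screen active and over 50% activation in each of two duplicate runs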); settings: Fluo4 calcium fluorescence, at 1 µM; hits give high values
[3] = system: TRPC4 (transient receptor potential cation channel C4 beta), mouse; experiment: positive allosteric modulators of mouse TRPC4, confirmation, cell-based, second round, Fluo-4, HEK293 TRPC4beta/mu-opioid, 1 µM (AID 2554;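 active = primary screen hit whose fluorescence ratio, in both repeats, exceeds the weak agonist control mean by 3 SD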); settings: DAMGO EC20, Fluo-4 calcium flux, at 1 µM; hits give high values
[4] = system: TRPC4 beta (transient receptor potential cation channel C4), mouse; experiment: positive allosteric modulators of mouse TRPC4, confirmation, cell-based, Fluo-4, HEK293 TRPC4beta/mu-opioid (AID 2555;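 active = primary screen hit whose calcium fluorescence ratio, in both repeats, exceeds the weak agonist control mean by 3 SD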); settings: DAMGO EC20, Fluo-4 calcium flux, at 10 µM; hits give high values
[5] = biological target: Short transient receptor potential channel 4 (Mus musculus) (UniProt Q9QUQ5); experiment: inhibitors of mouse TRPC4 channel, confirmation, cell-based, Fluo4, HEK293 TRPC4beta/mu-opioid (AID 2636;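 active = calcium signal cut by more than 3 SD below the full-agonist control yet still positive, in both repeats and the earlier primary screen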); settings: DAMGO, Fluo4 calcium flux, at 10 µM; hits give high values
[6] = biological target: Short transient receptor potential channel 4 (Mus musculus) (UniProt Q9QUQ5); experiment: inhibitors of mouse TRPC4 channel, confirmation, cell-based, second round, Fluo4, HEK293 TRPC4beta/mu-opioid, 1 µM (AID 2637); settings: Fluo4 calcium flux, DAMGO, at 1 µM; hits give high values;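 for inhibition: percent of integrated ratio relative to wells lacking test compound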
[7] = biological target: Short transient receptor potential channel 4 (Mus musculus) (UniProt Q9QUQ5); experiment: mouse TRPC4 channel activators, dose response, cell-based, HEK293 TRPC4/mu-opioid, Fluo-4 calcium (AID 434937;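 active = primary screen activator hit with a dose response curve and TRPC4 channel activation at any tested dose; inactive = no activation, no dose response, or not a primary hit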)
[8] = biological target: Short transient receptor potential channel 4 (Mus musculus) (UniProt Q9QUQ5); experiment: mouse TRPC4 channel inhibitors, dose response, cell-based, HEK293 TRPC4/mu-opioid, Fluo-4 calcium (AID 434942;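 active = primary screen inhibitor hit that blocks the TRPC4 channel at some tested dose, yielding a dose curve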)
[9] = biological target: Short transient receptor potential channel 6 (Mus musculus) (UniProt Q61143); experiment: inhibition of mouse TRPC6 channel, confirmation, selectivity assay for TRPC4 inhibitor project, cell-based, HEK293, membrane potential dye, duplicate (AID 434948;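 active = active in primary screen and both duplicates, each dropping signal beyond three positive-control SD with fluorescence still positive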); settings: HEK293 TRPC6, membrane potential dye fluorescence, at 10 µM, stimulated with maximal-effect acetylcholine; hits give high values
[10] = biological target: Short transient receptor potential channel 6 (Mus musculus) (UniProt Q61143); experiment: activation of mouse TRPC6 channel, confirmation, selectivity assay for TRPC4 activator project, cell-based, HEK293, membrane potential dye, duplicate (AID 434950;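 active = membrane potential signal rise above negative control mean plus 3 SD in both duplicates, also active in the earlier TRPC4 screen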); settings: HEK293 TRPC6, membrane potential fluorescence, at 10 µM; hits give high values
[11] = biological target: Short transient receptor potential channel 6 (Mus musculus) (UniProt Q61143); experiment: TRPC6 potentiation by TRPC4 potentiator hits, confirmation, selectivity assay for TRPC4 potentiator project, HEK293 cells, membrane potential dye, duplicate (AID 434952;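 active = compound raising the membrane signal above positive-control mean plus 3 SD in both repeats, and a primary screen hit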); settings: HEK293 TRPC6, membrane potential dye fluorescence, at 10 µM, maximal acetylcholine added after compound; hits give high values
[12] = biological target: Short transient receptor potential channel 4 (Mus musculus) (UniProt Q9QUQ5); experiment: calcium flux activators in TRPC4/5HT1a cells, counter-screen for TRPC4 activator project, cell-based, second counter screen, HEK293 TRPC4/5HT1a, Fluo-4 (AID 434977;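 active = calcium signal rise above buffer-control mean plus 5 SD in both duplicates, and also a hit in the primary screen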;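 for activation: plate controls were assay buffer for no effect and maximal serotonin response for full effect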); settings: Fluo-4 calcium flux, at 10 µM; hits give high values
[13] = calcium flux inhibitors in TRPC4/5HT1a cells, confirmation, counter-screen for TRPC4 inhibitor project, cell-based, second counter screen, HEK293 TRPC4/5HT1a, Fluo-4 (AID 434978;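 active = primary screen active whose calcium signal fell more than 3 SD beyond the full-serotonin control mean in both duplicate plates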;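 for outcome: serotonin given first at submaximal then at maximal dose after compound preincubation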); settings: Fluo-4 calcium flux, at 10 µM, serotonin added to trigger calcium flux; hits give high values
[14] = system: TRPC4 (mouse), co-expressed with 5HT1a in HEK293; experiment: calcium flux potentiators in TRPC4/5HT1a cells, confirmation, counter-screen for TRPC4 potentiator project, cell-based, second counter screen, HEK293 TRPC4/5HT1a, Fluo-4 (AID 434979;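 active = signal rise over 3 SD above mean of control wells given weak agonist, in both repeats and first screen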); settings: Fluo-4 calcium flux, at 10 µM, serotonin added at its EC20 dose; hits give high values
[15] = calcium flux activation in mu-opioid HEK293 cells, confirmation, counter-screen for TRPC4 activator project, cell-based, HEK293 mu-opioid receptor line (AID 449723;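 active = hit in primary screen, with calcium signal over 5 SD above buffer well mean in both duplicates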;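 note: counter screen cells carry the mu-opioid receptor alone and lack TRPC4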); settings: Fluo-4 calcium fluorescence, at 10 µM; hits give high values
[16] = calcium flux enhancement in mu-opioid HEK293 cells, confirmation, counter-screen for TRPC4 allosteric potentiator project, cell-based, HEK293 mu-opioid receptor line (AID 449724;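 active = calcium signal rise more than 3 SD above the low-dose agonist control mean, in both duplicate plates and the primary screen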); settings: Fluo-4 calcium flux, at 10 µM, compound added before EC20 DAMGO stimulus; hits give high values
[17] = biological target: Short transient receptor potential channel 4 (Mus musculus) (UniProt Q9QUQ5); experiment: TRPC4 positive allosteric modulators, dose response, cell-based, HEK293 TRPC4/mu-opioid, Fluo-4 calcium, EC20 DAMGO (AID 434941;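 active = earlier screen potentiator hit that boosts the TRPC4 ion channel at some dose, with a dose response; inactive = no potentiation, no dose response, or not a prior hit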;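 note: calcium entry triggered by an EC20 dose of DAMGO at the co-expressed mu-opioid receptor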)
[18] = thallium flux activation in parental CHO cells, counter-screen for KCNQ1 potentiator project (AID 493006;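 active = duplicate-averaged activation above buffer control mean plus 5 SD of those controls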;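 for activation: fluorescence ratio of max minus min over baseline after K+ and Tl+ depolarization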); settings: parental CHO-K1 cells, FluxOR thallium flux, at 10 µM; hits give high values
[19] = biological target: Potassium voltage-gated channel subfamily KQT member 1 (Homo sapiens) (UniProt P51787); experiment: KCNQ1 potassium channel potentiators, confirmation, FluxOR thallium flux, CHO cells, duplicates (AID 493007;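 active = potentiation averaged over duplicate wells exceeding buffer-only control mean by more than 3 SD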;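 for outcome: cells depolarized by a potassium plus thallium sulfate stimulus after compound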;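 for potentiation: 0% = buffer-only wells and 100% = R-L3 activator control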); settings: KCNQ1 cell line, FluxOR thallium flux fluorescence, at 10 µM; hits give high values, % of reference activator effect, buffer zero
[20] = biological target: Potassium voltage-gated channel subfamily KQT member 2 (Rattus norvegicus) (UniProt O88943); experiment: rat KCNQ2 channel potentiation, selectivity assay for KCNQ1 potentiator project, KCNQ2-CHO-K1 cells (AID 493009;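 active = mean duplicate potentiation above the buffer control mean plus 5 SD of buffer wells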;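 note: assay conditions were tuned for KCNQ1 rather than KCNQ2 modulators; signal is max minus min fluorescence divided by baseline after thallium stimulus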); settings: FluxOR thallium flux fluorescence, at 10 µM; hits give high values, scaled: buffer 0, activator control 100
Potassium voltage-gated channel subfamily KQT member 2 (Rattus norvegicus), sequence (O88943 whole entry, looked up): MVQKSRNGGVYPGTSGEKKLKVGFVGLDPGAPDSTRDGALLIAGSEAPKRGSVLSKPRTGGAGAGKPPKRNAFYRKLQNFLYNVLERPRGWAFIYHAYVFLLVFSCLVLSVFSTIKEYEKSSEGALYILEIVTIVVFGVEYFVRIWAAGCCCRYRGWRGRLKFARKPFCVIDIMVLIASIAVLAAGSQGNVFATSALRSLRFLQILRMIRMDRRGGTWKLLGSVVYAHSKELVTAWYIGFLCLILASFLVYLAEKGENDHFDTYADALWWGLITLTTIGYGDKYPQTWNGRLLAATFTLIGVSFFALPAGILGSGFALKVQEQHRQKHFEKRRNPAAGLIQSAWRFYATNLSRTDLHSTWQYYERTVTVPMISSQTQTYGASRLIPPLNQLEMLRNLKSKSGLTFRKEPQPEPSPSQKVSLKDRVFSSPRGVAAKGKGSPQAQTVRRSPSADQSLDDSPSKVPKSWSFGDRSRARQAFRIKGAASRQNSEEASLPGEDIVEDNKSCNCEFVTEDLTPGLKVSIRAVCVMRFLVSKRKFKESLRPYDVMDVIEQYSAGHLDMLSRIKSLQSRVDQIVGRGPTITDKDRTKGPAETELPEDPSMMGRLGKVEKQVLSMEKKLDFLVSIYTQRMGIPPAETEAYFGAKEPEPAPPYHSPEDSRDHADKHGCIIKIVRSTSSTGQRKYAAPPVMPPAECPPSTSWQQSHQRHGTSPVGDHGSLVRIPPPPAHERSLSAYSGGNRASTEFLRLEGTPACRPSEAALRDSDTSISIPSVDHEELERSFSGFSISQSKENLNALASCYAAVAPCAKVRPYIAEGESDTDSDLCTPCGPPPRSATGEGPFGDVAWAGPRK

Potassium voltage-gated channel subfamily KQT member 1 (Homo sapiens), sequence (P51787 whole entry, looked up): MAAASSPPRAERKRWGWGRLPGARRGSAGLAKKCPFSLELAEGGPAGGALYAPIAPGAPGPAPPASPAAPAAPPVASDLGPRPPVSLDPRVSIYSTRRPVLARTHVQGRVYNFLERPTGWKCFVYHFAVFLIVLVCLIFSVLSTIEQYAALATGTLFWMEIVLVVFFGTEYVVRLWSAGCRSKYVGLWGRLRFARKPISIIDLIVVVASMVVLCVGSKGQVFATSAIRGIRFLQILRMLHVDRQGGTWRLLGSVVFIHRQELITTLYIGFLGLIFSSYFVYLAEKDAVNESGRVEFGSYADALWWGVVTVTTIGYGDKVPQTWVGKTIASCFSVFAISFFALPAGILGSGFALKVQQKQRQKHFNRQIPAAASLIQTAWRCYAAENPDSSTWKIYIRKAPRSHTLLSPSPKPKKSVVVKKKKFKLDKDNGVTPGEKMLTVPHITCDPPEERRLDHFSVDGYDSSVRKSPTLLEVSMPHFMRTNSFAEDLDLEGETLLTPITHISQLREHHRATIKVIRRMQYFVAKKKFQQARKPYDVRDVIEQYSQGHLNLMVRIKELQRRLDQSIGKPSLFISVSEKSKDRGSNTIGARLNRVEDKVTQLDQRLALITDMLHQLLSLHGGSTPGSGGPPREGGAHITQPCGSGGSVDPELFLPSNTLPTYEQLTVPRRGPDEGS
Short transient receptor potential channel 4 (Mus musculus), sequence (Q9QUQ5 whole entry, looked up): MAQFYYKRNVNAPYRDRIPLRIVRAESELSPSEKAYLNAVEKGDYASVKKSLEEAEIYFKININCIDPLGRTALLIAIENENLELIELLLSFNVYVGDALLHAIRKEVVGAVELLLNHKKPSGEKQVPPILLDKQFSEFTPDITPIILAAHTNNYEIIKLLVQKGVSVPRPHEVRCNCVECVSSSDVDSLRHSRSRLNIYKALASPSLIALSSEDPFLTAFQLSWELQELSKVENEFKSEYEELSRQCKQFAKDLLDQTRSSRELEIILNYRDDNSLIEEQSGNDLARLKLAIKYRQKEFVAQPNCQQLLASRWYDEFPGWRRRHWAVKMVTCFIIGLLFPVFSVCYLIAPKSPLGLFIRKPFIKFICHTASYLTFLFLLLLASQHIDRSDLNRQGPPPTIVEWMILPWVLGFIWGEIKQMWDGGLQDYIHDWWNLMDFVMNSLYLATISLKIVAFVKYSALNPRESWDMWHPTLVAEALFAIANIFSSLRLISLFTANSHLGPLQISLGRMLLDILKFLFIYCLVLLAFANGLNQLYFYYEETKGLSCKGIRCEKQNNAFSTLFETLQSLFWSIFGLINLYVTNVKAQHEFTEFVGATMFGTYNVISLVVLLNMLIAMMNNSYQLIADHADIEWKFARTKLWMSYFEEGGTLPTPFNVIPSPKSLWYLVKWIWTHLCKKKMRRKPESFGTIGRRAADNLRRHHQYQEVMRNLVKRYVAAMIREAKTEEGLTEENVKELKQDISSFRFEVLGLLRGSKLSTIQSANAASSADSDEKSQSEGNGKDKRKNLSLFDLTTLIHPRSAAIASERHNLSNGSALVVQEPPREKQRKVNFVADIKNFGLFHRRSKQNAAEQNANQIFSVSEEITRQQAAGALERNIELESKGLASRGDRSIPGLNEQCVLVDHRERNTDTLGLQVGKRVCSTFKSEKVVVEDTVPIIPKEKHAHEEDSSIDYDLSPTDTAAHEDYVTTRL
Short transient receptor potential channel 6 (Mus musculus), sequence (Q61143 whole entry, looked up): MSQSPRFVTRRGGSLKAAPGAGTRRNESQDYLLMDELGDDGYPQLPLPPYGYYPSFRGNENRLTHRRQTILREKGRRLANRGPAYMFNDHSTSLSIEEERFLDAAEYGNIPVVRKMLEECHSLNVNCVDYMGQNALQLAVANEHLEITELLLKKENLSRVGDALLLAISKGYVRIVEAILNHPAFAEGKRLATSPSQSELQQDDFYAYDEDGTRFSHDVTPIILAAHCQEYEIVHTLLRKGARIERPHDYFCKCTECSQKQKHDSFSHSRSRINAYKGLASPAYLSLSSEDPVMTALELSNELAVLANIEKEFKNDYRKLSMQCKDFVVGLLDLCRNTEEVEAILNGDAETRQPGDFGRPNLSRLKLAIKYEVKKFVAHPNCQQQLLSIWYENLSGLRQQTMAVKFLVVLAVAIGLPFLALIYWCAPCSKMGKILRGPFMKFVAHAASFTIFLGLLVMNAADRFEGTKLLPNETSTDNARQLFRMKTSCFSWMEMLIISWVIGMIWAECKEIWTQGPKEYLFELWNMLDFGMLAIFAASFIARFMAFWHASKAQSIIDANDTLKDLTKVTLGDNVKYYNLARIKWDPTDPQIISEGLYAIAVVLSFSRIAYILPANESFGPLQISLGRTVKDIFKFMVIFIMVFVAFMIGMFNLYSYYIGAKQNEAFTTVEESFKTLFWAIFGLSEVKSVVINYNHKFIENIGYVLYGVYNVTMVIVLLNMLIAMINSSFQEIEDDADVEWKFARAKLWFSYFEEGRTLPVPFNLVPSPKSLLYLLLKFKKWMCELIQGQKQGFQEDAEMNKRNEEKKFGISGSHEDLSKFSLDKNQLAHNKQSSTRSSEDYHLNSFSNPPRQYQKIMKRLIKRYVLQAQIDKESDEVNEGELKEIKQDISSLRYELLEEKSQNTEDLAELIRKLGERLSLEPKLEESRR

CC1CCN(c2nc(Cl)nc(Nc3ccc([N+](=O)[O-])cc3)n2)CC1
inactive: outcome [1] | outcome [2] | outcome [3] | outcome [5] | outcome [6] | outcome [7] | outcome [8] | outcome [9] | outcome [10] | outcome [11] | outcome [12] | outcome [13] | outcome [15] | outcome [16]
active: potentiation [4] 15% | potentiation [14] 66%

CC(C1CC2CCC1C2)n1c(-c2cccs2)n[nH]c1=S (stereo not given)
active: inhibition [5] 54% | inhibition [13] 34% | potentiation [19] 48% | potentiation [20] 148%
inactive: outcome [1] | outcome [2] | outcome [3] | outcome [4] | outcome [6] | outcome [7] | outcome [17] | outcome [9] | outcome [10] | outcome [11] | outcome [12] | outcome [14] | outcome [15] | outcome [16] | outcome [18]

Cc1ccc(/C=C/C(=O)c2ccc(O)cc2)cc1
inactive: outcome [1] | outcome [2] | outcome [3] | outcome [4] | outcome [7] | outcome [17] | outcome [9] | outcome [10] | outcome [11] | outcome [12] | outcome [14] | outcome [15] | outcome [16] | outcome [18] | outcome [19] | outcome [20]
active: inhibition [5] 76% | inhibition [6] 38% | inhibition [13] 15.8%

C=CCSc1nc2c(c(=O)[nH]c(=O)n2C)n1C/C=C(/C)Cl
inactive: outcome [1] | outcome [2] | outcome [3] | outcome [4] | outcome [7] | outcome [17] | outcome [9] | outcome [10] | outcome [11] | outcome [12] | outcome [14] | outcome [15] | outcome [16] | outcome [18] | outcome [19] | outcome [20]
active: inhibition [5] 85% | inhibition [6] 57% | inhibition [13] 32.5%

CC1Cc2ccccc2N1C(=O)CSc1nc2c(c(=O)n(C)c(=O)n2C)n1Cc1ccc(F)cc1 (stereo not given)
inactive: outcome [1] | outcome [2] | outcome [5] | outcome [6] | outcome [7] | outcome [8] | outcome [9] | outcome [10] | outcome [11] | outcome [12] | outcome [13] | outcome [15] | outcome [16]
active: potentiation [3] 36% | potentiation [4] 40% | potentiation [14] 67.1%

CNc1nc(N2CCc3ccccc32)ncc1F
inactive: outcome [1] | outcome [2] | outcome [5] | outcome [6] | outcome [7] | outcome [8] | outcome [9] | outcome [10] | outcome [11] | outcome [12] | outcome [13] | outcome [15] | outcome [16]
active: potentiation [3] 27% | potentiation [4] 75% | potentiation [14] 103%

S=c1[nH]nc(-c2cc3c(s2)-c2ccccc2CC3)o1
active: inhibition [5] 97% | inhibition [13] 32.1% | activation [18] 810% | potentiation [19] 241% | potentiation [20] 809%
inactive: outcome [1] | outcome [2] | outcome [3] | outcome [4] | outcome [6] | outcome [7] | outcome [17] | outcome [9] | outcome [10] | outcome [11] | outcome [12] | outcome [14] | outcome [15] | outcome [16]

COc1cc(NS(=O)(=O)c2ccc3ccccc3c2)c2ncccc2c1
inactive: outcome [1] | outcome [2] | outcome [3] | outcome [4] | outcome [6] | outcome [7] | outcome [17] | outcome [9] | outcome [10] | outcome [11] | outcome [12] | outcome [14] | outcome [15] | outcome [16] | outcome [18]
active: inhibition [5] 70% | inhibition [13] 23.4% | potentiation [19] 47% | potentiation [20] 154%

COCCn1c(SCc2ccc(F)cc2)nc2ccccc2c1=O
inactive: outcome [1] | outcome [2] | outcome [3] | outcome [4] | outcome [6] | outcome [7] | outcome [17] | outcome [9] | outcome [10] | outcome [11] | outcome [12] | outcome [14] | outcome [15] | outcome [16]
active: inhibition [5] 96% | inhibition [13] 21.6%

Cc1ccc(OCC(=O)NNC(=S)NC(=O)c2ccc(Br)o2)c(C)c1
inactive: outcome [1] | outcome [2] | outcome [3] | outcome [4] | outcome [6] | outcome [7] | outcome [17] | outcome [9] | outcome [10] | outcome [11] | outcome [14] | outcome [15] | outcome [16]
active: inhibition [5] 65% | activation [12] 18.1% | inhibition [13] 21.6% | activation [18] 198% | potentiation [19] 106% | potentiation [20] 328%

Cc1cc(C(C)(C)C)c(O)c(C)c1CC1=NCCN1
inactive: outcome [1] | outcome [2] | outcome [3] | outcome [5] | outcome [6] | outcome [7] | outcome [8] | outcome [9] | outcome [10] | outcome [11] | outcome [12] | outcome [13] | outcome [14] | outcome [15] | outcome [16]
active: potentiation [4] 14%

c1ccc(-c2nc(NCc3ccco3)c3ccccc3n2)cc1
active: inhibition [5] 87% | inhibition [13] 32.3%
inactive: outcome [1] | outcome [2] | outcome [3] | outcome [4] | outcome [6] | outcome [7] | outcome [17] | outcome [9] | outcome [10] | outcome [11] | outcome [12] | outcome [14] | outcome [15] | outcome [16] | outcome [18] | outcome [19] | outcome [20]

Cn1c(-c2ccccc2)cnc1NCc1ccc(F)cc1
inactive: outcome [1] | outcome [2] | outcome [3] | outcome [4] | outcome [7] | outcome [17] | outcome [9] | outcome [10] | outcome [11] | outcome [12] | outcome [14] | outcome [15] | outcome [16]
active: inhibition [5] 81% | inhibition [6] 53% | inhibition [13] 25.1%

O=C(Nc1cccc(Cl)c1)c1cnn2cccnc12
active: potentiation [3] 16% | potentiation [4] 14% | potentiation [14] 43%
inactive: outcome [1] | outcome [2] | outcome [5] | outcome [6] | outcome [7] | outcome [8] | outcome [9] | outcome [10] | outcome [11] | outcome [12] | outcome [13] | outcome [15] | outcome [16]
